In PubChem BioAssay (EPA / NIEHS):
Several values for one entry are separate records, joined by “and”; a condition that tells them apart may be missing. Identical values can stand only once. Where a structure was tested more than once in an assay, its records may differ in their call. Activity calls are given as the source filed them. Rule for the calls: active = hit-call score of the fitted dose curve at least 0.9, where 1 is the maximum; inactive = score below 0.9.

Key:
[1] = APR_HepG2_NuclearSize_72hr: Apredica 72-hour HepG2 Assay for Nuclear Size (AID 2282925); conditions: high-content imaging, actives raise or lower the signal
Method in brief: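 Nuclear size was read by high-content imaging of Hoechst 33342 stain after formaldehyde fixation. Compounds ran 72 h on HepG2 at 0.39 to 200 uM, with final DMSO 0.5% v/v. Curves fitted both directions relative to DMSO control.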

[2] = ATG_CRE_CIS: Attagene CIS-FACTORIAL HepG2 Assay for human cAMP Responsive Element (CRE) binding protein 3 (AID 2282926); conditions: HepG2 CRE cis-reporter, Attagene multiplexed mRNA; actives raise or lower the signal
Method in brief: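 Readout: fluorescently labelled reporter transcripts resolved by capillary electrophoresis after RT-PCR, taken 24 h post-dosing in transfected HepG2. Endogenous transcription factor activity drives each cis-element reporter; gain or loss of signal fitted relative to DMSO control.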

[3] = molecular target: CCAAT/enhancer-binding protein beta (Homo sapiens) (UniProt P17676); experiment: ATG_C_EBP_CIS: Attagene CIS-FACTORIAL HepG2 Assay for human CCAAT/Enhancer Binding Protein (C/EBP) beta (AID 2282927); conditions: HepG2 Attagene cis-factorial transcription factor reporter; actives raise or lower the signal
Method in brief: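 Endogenous C/EBPb-driven reporter transcripts measured in transfected human HepG2 cells at 24 h via RT-PCR and capillary electrophoresis of labelled fragments. Activity fitted in both directions relative to DMSO baseline.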

[4] = ATG_CMV_CIS: Attagene CIS-FACTORIAL HepG2 Assay for human CMV (Internal Marker) (AID 2282928); conditions: HepG2 CMV promoter reporter, transcription factor profiling; actives raise or lower the signal;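 note: endpoint acts as a background internal control marker rather than a target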
Method in brief: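 Fluorescence intensity of RT-PCR-derived reporter fragments, resolved by capillary electrophoresis, gives the signal. HepG2 liver cells bearing transfected cis-element reporters were treated 24 h; activity in either direction was fit relative to DMSO-treated controls.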

[5] = ATG_DR4_LXR_CIS: Attagene CIS-FACTORIAL HepG2 Assay for human Liver X Receptor (LXR), DR4 submotif (AID 2282929); conditions: HepG2 Attagene DR4 cis-reporter, mRNA transcription; actives raise or lower the signal
Method in brief: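 Transiently transfected HepG2 liver cells; cis-regulated reporters; 24 h dosing. RT-PCR plus CE read-out of reporter mRNA. DMSO baseline, bidirectional curve fitting.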

[6] = molecular target: Aryl hydrocarbon receptor (Homo sapiens) (UniProt P35869); experiment: ATG_Ahr_CIS: Attagene CIS-FACTORIAL HepG2 Assay for human Aryl Hydrocarbon Receptor (Ahr) (AID 2282930); conditions: HepG2 AhR cis-factorial reporter transcription; actives raise or lower the signal
Method in brief: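 Reporter mRNA levels, quantified by RT-PCR and fluorescent capillary electrophoresis, reflect endogenous AhR transcriptional activity in HepG2 cells carrying transfected cis-promoter reporter constructs. Readout at 24 h post-dose; gain or loss fitted against DMSO baseline.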

[7] = ATG_AP_1_CIS: Attagene CIS-FACTORIAL HepG2 Assay for human Activator Protein 1 (AP-1) (AID 2282931); conditions: HepG2 Attagene cis-factorial AP-1 reporter mRNA; actives raise or lower the signal
Method in brief: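 We transfected HepG2 cells transiently with a set of cis-regulated reporter transcription units, dosed them for 24 h, and quantified reporter mRNA via RT-PCR and capillary electrophoresis, scoring gain or loss of signal relative to DMSO.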

[8] = ATG_AP_2_CIS: Attagene CIS-FACTORIAL HepG2 Assay for human Activator Protein 2 (AP-2) (AID 2282932); conditions: HepG2 AP-2 cis-reporter, Attagene transcription factor profiling; actives raise or lower the signal
Method in brief: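 Transiently transfected HepG2 cells are exposed to chemical for 24 h. Reporter transcripts are then measured as fluorescence following RT-PCR and capillary separation, and gain- or loss-of-signal is fitted relative to DMSO.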

[9] = ATG_BRE_CIS: Attagene CIS-FACTORIAL HepG2 Assay for human Bone Morphogenetic Protein (BMP) Response Element (BRE) (AID 2282933); conditions: HepG2 BMP response element reporter, Attagene transcription factor profiling; actives raise or lower the signal
Method in brief: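 Multiplexed cis-reporter assay, HepG2, 24 h exposure. mRNA from reporter units quantified via RT-PCR/CE; DMSO baseline; bidirectional curve fit.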

[10] = molecular target: Retinoic acid receptor alpha (Homo sapiens) (UniProt P10276); experiment: ATG_DR5_RAR_CIS: Attagene CIS-FACTORIAL HepG2 Assay for human Retinoic Acid Receptor Alpha (RARE), DR5 submotif (AID 2282934); conditions: HepG2 Attagene cis-factorial RARE DR5 reporter, mRNA; actives raise or lower the signal;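 for AC50: reporter responds to endogenous RAR alpha beta and gamma in HepG2 not RARA alone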
Method in brief: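 Reporter transcripts from a DR5-regulated unit, measured via RT-PCR plus capillary electrophoresis, reflect endogenous RAR activity in transiently transfected human HepG2 liver cells. Exposure lasted 24 h; gain or loss of signal scored against DMSO.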

Measured: AC50

Chain of Retinoic acid receptor alpha (Homo sapiens) (P10276 whole entry, looked up): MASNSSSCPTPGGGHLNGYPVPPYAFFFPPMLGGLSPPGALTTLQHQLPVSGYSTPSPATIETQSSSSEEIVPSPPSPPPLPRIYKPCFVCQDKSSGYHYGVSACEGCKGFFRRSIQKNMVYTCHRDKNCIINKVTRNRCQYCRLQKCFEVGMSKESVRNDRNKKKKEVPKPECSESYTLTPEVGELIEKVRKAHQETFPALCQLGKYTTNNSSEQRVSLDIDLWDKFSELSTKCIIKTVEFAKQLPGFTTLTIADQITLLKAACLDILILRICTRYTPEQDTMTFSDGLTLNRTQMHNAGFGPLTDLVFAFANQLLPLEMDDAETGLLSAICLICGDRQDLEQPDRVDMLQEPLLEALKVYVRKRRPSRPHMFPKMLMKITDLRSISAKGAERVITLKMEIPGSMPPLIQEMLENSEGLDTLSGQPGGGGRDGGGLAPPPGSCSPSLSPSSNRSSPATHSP
Chain of Aryl hydrocarbon receptor (Homo sapiens) (P35869 whole entry, looked up): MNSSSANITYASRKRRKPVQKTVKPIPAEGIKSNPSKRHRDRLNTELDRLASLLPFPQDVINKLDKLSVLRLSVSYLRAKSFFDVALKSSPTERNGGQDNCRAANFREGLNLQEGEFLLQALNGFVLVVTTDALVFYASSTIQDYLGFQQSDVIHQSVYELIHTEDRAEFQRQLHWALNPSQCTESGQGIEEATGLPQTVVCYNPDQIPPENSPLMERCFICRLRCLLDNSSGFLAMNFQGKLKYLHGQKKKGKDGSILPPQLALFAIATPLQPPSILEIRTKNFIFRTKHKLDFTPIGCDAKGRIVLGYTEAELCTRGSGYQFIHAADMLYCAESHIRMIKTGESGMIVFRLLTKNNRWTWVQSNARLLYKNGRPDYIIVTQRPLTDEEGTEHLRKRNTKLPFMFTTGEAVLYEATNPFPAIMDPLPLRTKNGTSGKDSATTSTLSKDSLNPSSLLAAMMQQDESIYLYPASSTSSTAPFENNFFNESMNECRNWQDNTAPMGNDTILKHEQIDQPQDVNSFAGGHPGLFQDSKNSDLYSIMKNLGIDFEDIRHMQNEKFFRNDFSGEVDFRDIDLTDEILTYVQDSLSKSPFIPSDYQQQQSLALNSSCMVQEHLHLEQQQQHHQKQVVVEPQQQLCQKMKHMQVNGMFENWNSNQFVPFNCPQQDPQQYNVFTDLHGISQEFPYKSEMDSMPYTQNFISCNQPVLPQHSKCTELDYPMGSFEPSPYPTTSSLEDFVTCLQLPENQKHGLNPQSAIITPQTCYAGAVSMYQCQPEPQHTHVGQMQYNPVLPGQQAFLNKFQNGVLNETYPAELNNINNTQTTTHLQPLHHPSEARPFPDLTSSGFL
Chain of CCAAT/enhancer-binding protein beta (Homo sapiens) (P17676 whole entry, looked up, the tested form may be a part): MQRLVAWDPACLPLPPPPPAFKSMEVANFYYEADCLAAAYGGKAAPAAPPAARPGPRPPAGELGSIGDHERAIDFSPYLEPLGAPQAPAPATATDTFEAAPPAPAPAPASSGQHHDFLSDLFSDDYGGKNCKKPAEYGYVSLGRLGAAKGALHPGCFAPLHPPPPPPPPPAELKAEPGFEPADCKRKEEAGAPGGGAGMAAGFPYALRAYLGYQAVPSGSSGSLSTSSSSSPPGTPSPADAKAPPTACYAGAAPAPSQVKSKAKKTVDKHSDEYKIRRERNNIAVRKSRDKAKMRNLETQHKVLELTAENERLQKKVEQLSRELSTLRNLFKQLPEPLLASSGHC

COC(=O)c1ccccc1C(=O)OC
inactive: [1] | [2] | [3] | [4] | [5] | [6] | [7] | [8] | [9] | [10]

CON(C)C(=O)Nc1ccc(Cl)c(Cl)c1
active: [4] 55.6 µM | [6] 27.4 µM [middle of 4 runs]
inactive: [1] | [2] | [3] | [4] | [5] | [7] | [8] | [9] | [10]

CO/C=C(/C(=O)OC)c1ccccc1Oc1cc(Oc2ccccc2C#N)ncn1
inactive: [1] | [2] | [3] | [4] | [5] | [6] | [7] | [8] | [9] | [10]
active: [2] 21 µM | [3] 7.46 µM | [5] 41.8 µM and 26.2 µM and 52.9 µM | [6] 106 µM and 122 µM | [7] 9.92 µM

CC(C)C1(C)N=C(c2nc3ccccc3cc2C(=O)O)NC1=O (stereo not drawn)
inactive: [1] | [2] | [3] | [4] | [5] | [6] | [7] | [8] | [9] | [10]

O=C(O)c1nc(Cl)ccc1Cl
active: [6] 50 µM
inactive: [1] | [2] | [3] | [4] | [5] | [6] | [7] | [8] | [9]

CNC(=S)S
inactive: [1] | [2] | [3] | [4] | [5] | [6] | [7] | [8] | [9]
active: [4] 50 µM | [6] 33.2 µM | [7] 50 µM | [9] 65.9 µM

CC(C)Oc1cc(-n2nc(C(C)(C)C)oc2=O)c(Cl)cc1Cl
inactive: [1] | [2] | [3] | [5] | [6] | [8]
active: [4] 6.05 µM | [7] 21.8 µM | [9] 50 µM | [10] 860 nM

CCCCOC(=O)c1ccccc1C(=O)OCCCC
inactive: [1] | [2] | [3] | [4] | [5] | [6] | [7] | [8] | [9] | [10]
active: [5] 177 µM | [7] 68.2 µM and 85.6 µM

CC(C)(C)c1ccc(CSc2cnn(C(C)(C)C)c(=O)c2Cl)cc1
inactive: [1] | [4] | [6] | [8]
active: [2] 0.188 µM | [3] 0.0129 µM | [5] 50 µM | [7] 0.0997 µM | [9] 0.103 µM | [10] 583 nM

CCCN(CCC)c1c([N+](=O)[O-])cc(S(N)(=O)=O)cc1[N+](=O)[O-]
active: [5] 4.79 µM and 11.1 µM | [10] 1.22 µM and 1.19 µM
inactive: [1] | [2] | [3] | [4] | [5] | [6] | [7] | [8] | [9] | [10]

CCCC1COC(Cn2cncn2)(c2ccc(Cl)cc2Cl)O1 (stereo not drawn)
inactive: [1] | [2] | [3] | [4] | [5] | [6] | [7] | [8] | [9] | [10]
active: [4] 50 µM | [6] 25 µM | [7] 50 µM | [9] 29.7 µM | [10] 6970 nM

OC(c1ccc(Cl)cc1)(c1cncnc1)c1ccccc1Cl (stereo not drawn)
active: [4] 2.95 µM | [5] 13.1 µM | [7] 13.3 µM | [9] 19.8 µM | [10] 13100 nM
inactive: [1] | [2] | [3] | [4] | [5] | [6] | [7] | [8] | [9] | [10]
